Screening data as filed in PubChem BioAssay.
miR122 inh – miR-122 sensor activation; 340,000 tested, 0.14% active; Huh7 psiCHECK-miR122 Renilla luciferase sensor, 48 h; AID 623901; activation, % at 12.5 µM;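 active means mean activation of 30% or more, with every replicate also reaching 30%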;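 further: higher luciferase signal means stronger suppression of miR-122 activity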
Large screens that a line does not name were inactive. Only a selection was taken, and hits are over-represented in it overall.

COc1ccc(NC(=O)N(C)C[C@H]2Oc3ccc(NC(=O)Nc4ccc(C(F)(F)F)cc4)cc3CC(=O)N([C@@H](C)CO)C[C@H]2C)cc1	none
CN1C(=O)c2cc(NC(=O)c3cccc(F)c3)ccc2OC[C@@H]2O[C@@H](CC(=O)O)CC[C@@H]21	miR122 inh 87
CNC[C@@H]1Oc2cc(C#CCC3CCCC3)ccc2S(=O)(=O)N([C@@H](C)CO)C[C@@H]1C	none
C[C@H](CO)N1C[C@H](C)[C@@H](CN(C)Cc2ccc(C(=O)O)cc2)Oc2ncc(-c3ccc(F)cc3)cc2C1=O	none
CC(C)C#Cc1cnc2c(c1)C(=O)N([C@H](C)CO)C[C@@H](C)[C@H](CN(C)C(=O)CC1CC1)O2	none
COc1ccc(-c2oc3ncnc(NCCCN4CCOCC4)c3c2-c2ccc(OC)cc2)cc1	miR122 inh 38
C[C@H](O)C#Cc1ccc2c(c1)O[C@@H](CN(C)C(=O)Cc1ccccn1)[C@@H](C)CN([C@@H](C)CO)S2(=O)=O	none
CCC(=O)N(C)C[C@H]1Oc2cc(C#C[C@@H](C)O)ccc2S(=O)(=O)N([C@@H](C)CO)C[C@H]1C	none
COCC(=O)N(C)C[C@H]1Oc2ncc(C#Cc3ccncc3)cc2C(=O)N([C@@H](C)CO)C[C@@H]1C	none
C[C@H]1CN([C@@H](C)CO)S(=O)(=O)c2ccc(C#Cc3cccc(F)c3)cc2O[C@H]1CN(C)C(=O)CN1CCOCC1	none
C/C=C/c1ccc2c(c1)O[C@@H](CN(C)C(=O)c1cccnc1)[C@H](C)CN([C@@H](C)CO)S2(=O)=O	none
C[C@@H]1CN([C@@H](C)CO)C(=O)c2cc(-c3ccc(C#N)cc3)cnc2O[C@H]1CN(C)CC1CCOCC1	none
CC(C)N(C[C@@H]1N[C@@H](CO)[C@@H]1c1ccccc1)S(=O)(=O)c1ccccc1	miR122 inh 67
C[C@@H]1CN([C@@H](C)CO)C(=O)c2cc(NC(=O)CCC(F)(F)F)ccc2O[C@@H]1CN(C)C(=O)Nc1ccc2c(c1)OCO2	none
C[C@H]1CN([C@@H](C)CO)C(=O)c2cc(C#CCc3ccccc3)cnc2O[C@@H]1CN(C)CC1CCOCC1	none
CCC(=O)N(C)C[C@H]1Oc2cc(C#Cc3ccccc3)ccc2S(=O)(=O)N([C@@H](C)CO)C[C@H]1C	miR122 inh 48
N#CCc1c(C#N)c(N)nc(N2CCN(S(=O)(=O)c3ccccc3)CC2)c1C#N	miR122 inh 35.8
OCc1ccc(-c2nn(Cc3ccccc3)c3ccccc23)o1	miR122 inh 53.7
COc1ccc(C#Cc2cnc3c(c2)C(=O)N([C@@H](C)CO)C[C@H](C)[C@H](CN(C)CC2CCCC2)O3)cc1	none
C[C@H]1CN([C@@H](C)CO)S(=O)(=O)c2ccc(-c3ccccc3)cc2O[C@H]1CN(C)Cc1ccccc1C(=O)O	none
COc1ccccc1S(=O)(=O)N(C)C[C@@H]1Oc2cc(/C=C/c3ccccc3)ccc2S(=O)(=O)N([C@H](C)CO)C[C@@H]1C	none
CC(C)NC(=O)N(C)C[C@@H]1Oc2cc(-c3ccccc3)ccc2S(=O)(=O)N([C@@H](C)CO)C[C@@H]1C	none
Cc1cc(C(C)(C)CC(C)(C)C)ccc1OCCOCC[N+](C)(C)Cc1ccccc1	miR122 inh 57.6
CN(C)S(=O)(=O)c1cccc(NC(=S)N/N=C/c2ccc(O)c(O)c2O)c1	miR122 inh 70
C[C@@H](O)C#Cc1ccc2c(c1)O[C@H](CN(C)C)[C@@H](C)CN([C@@H](C)CO)S2(=O)=O	none
C[C@@H]1CN([C@H](C)CO)C(=O)c2cc(/C=C/c3ccccc3)cnc2O[C@H]1CN(C)Cc1cccc(C(=O)O)c1	none
C[C@H](CO)N1C[C@H](C)[C@H](CN(C)CC2CCOCC2)Oc2ncc(C#Cc3cccc(F)c3)cc2C1=O	none
C[C@@H]1CN([C@H](C)CO)C(=O)c2cc(C#C[C@@H](C)O)cnc2O[C@H]1CN(C)C(=O)CN(C)C	none
CC(=O)N1[C@H](CNC(=O)CN(C)C)[C@@H](c2ccc(C3=CCCCC3)cc2)[C@@H]1CO	none
Cc1ccccc1-c1ccc2c(c1)O[C@H](CN(C)C(=O)Nc1ccccc1)[C@@H](C)CN([C@H](C)CO)S2(=O)=O	none
O=C(Nc1ccc(Cn2cccn2)cc1)c1ccc(COc2ccccc2Br)cc1	miR122 inh 31
CC(C)C#Cc1ccc2c(c1)O[C@@H](CN(C)Cc1ccncc1)[C@H](C)CN([C@H](C)CO)S2(=O)=O	none
Cc1ccc(S(=O)(=O)N(C)C[C@@H]2Oc3ccc(NC(=O)Nc4ccc5c(c4)OCO5)cc3CC(=O)N([C@@H](C)CO)C[C@@H]2C)cc1	none
COc1ccc(C#Cc2cnc3c(c2)C(=O)N([C@@H](C)CO)C[C@@H](C)[C@H](CN(C)CC2CCCC2)O3)cc1	none
C[C@H]1CN([C@@H](C)CO)C(=O)c2cc(C#CC3(O)CCCC3)cnc2O[C@@H]1CN(C)S(=O)(=O)c1ccccc1	none
COCC#Cc1ccc2c(c1)O[C@H](CN(C)C(=O)C1CCCCC1)[C@H](C)CN([C@@H](C)CO)S2(=O)=O	none
COCC(=O)N(C)C[C@H]1Oc2ncc(/C=C/c3ccccc3)cc2C(=O)N([C@@H](C)CO)C[C@@H]1C	none
Cc1nn(C)cc1NC(=O)C[C@@H]1CC[C@@H]2[C@@H](COc3ccc(NC(=O)Nc4cccc(Cl)c4)cc3C(=O)N2C)O1	miR122 inh 47.8
C[C@H]1CN([C@@H](C)CO)C(=O)c2cccc(NC(=O)Nc3ccc4c(c3)OCO4)c2O[C@@H]1CN(C)CC1CCCCC1	none
Cc1ccc(C(=O)N/N=C\c2ccc[nH]2)cc1[N+](=O)[O-]	miR122 inh 69
O=C(Nc1ccc(Br)c(Cl)c1)c1ccco1	none
COCC(=O)N(C)C[C@H]1Oc2ncc(C#Cc3ccccc3OC)cc2C(=O)N([C@@H](C)CO)C[C@@H]1C	none
Cc1ccc(C)c(S(=O)(=O)NCCCc2ccccc2)c1	none
C[C@@H]1CN([C@@H](C)CO)S(=O)(=O)c2ccc(-c3ccccc3)cc2O[C@H]1CN(C)Cc1cncnc1	none
CC(=O)N(C)C[C@@H]1[C@@H](c2ccc(-c3cccnc3)cc2)[C@H](CO)N1C(=O)C1CC1	none
C[C@H]1CN([C@@H](C)CO)C(=O)c2cc(-c3cccc(C(=O)N(C)C)c3)cnc2O[C@@H]1CN(C)C(=O)Cc1ccccn1	none
C[C@@H]1CN([C@H](C)CO)C(=O)c2cc(-c3cccnc3)cnc2O[C@@H]1CN(C)C(=O)Nc1ccc(F)cc1	none
CCCN(C)C[C@@H]1Oc2cc(-c3ccc(OC)cc3)ccc2S(=O)(=O)N([C@H](C)CO)C[C@@H]1C	none
CCC(=O)Nc1ccc2c(c1)OC[C@@H](C)NC[C@H](C)[C@@H](OC)CN(C)C2=O	none
CCOc1ccc(CCNC(=O)C2CCN(S(=O)(=O)N3CCC(C)CC3)CC2)cc1OCC	miR122 inh 33
COCC(=O)Nc1ccc2c(c1)OC[C@H](C)NC[C@@H](C)[C@@H](OC)CN(C)C2=O	none
CC(=O)N(C)C[C@@H]1Oc2cc(C#C[C@H](C)O)ccc2S(=O)(=O)N([C@@H](C)CO)C[C@@H]1C	none
CN(C)CC(=O)N1CCCCN2[C@@H](CO)[C@@H](c3ccc(/C=C/c4ccccc4)cc3)[C@@H]2C1	miR122 inh 32
C[C@H]1CN([C@@H](C)CO)S(=O)(=O)c2ccc(-c3ccncc3)cc2O[C@@H]1CN(C)C(=O)C1CC1	none
C[C@@H]1CN([C@@H](C)CO)S(=O)(=O)c2ccc(C#Cc3ccccc3)cc2O[C@H]1CN(C)C(=O)Nc1ccc2c(c1)OCO2	none
COCC(=O)N(C)C[C@H]1Oc2cc(-c3ccccc3)ccc2S(=O)(=O)N([C@@H](C)CO)C[C@@H]1C	none
Cc1ccc(C2CN(C)C3(C(=O)Nc4ccccc43)C23COc2ccccc2C3=O)cc1 (configuration not stated)	none
